Activity calls are given as the source filed them.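 Rule for the calls, unless noted: active = visually confirmed hit in the image check and inhibition above 20%; inconclusive = visually confirmed hit but inhibition not above 20%; inactive = no visual hit in the image check.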
Legend:
[1] = inhibitors of TNFa-induced NFkB p65 translocation, primary screen, imaging, HUVEC, MLSMR starter and 10KST1 sets (AID 438;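 active = inhibition above 20% together with a positive visual image hit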;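 note: compound added about 3h40 before a 20 min TNFalpha stimulation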;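 for inhibition: signal is the nuclear over cytoplasmic p65 intensity ratio per well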); conditions: HUVEC TNFa-induced p65 nuclear translocation; cell count: measured here: nuclei count (cytotoxicity indicator), at 2.08 µM; inhibition: at 2 µM, stronger effect = higher value, 0% TNFa-plus-vehicle, 100% no-TNFa wells
[2] = inhibitors of mutant huntingtin aggregation, primary screen, imaging, exon1htt(103Q)mCFP cells, high-content imaging (AID 483;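 active = visual image review flags a hit and inhibition of aggregation exceeds 20%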;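 note: compound exposure lasted 3 days before fixation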;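 for nuclei count: percent of the per-plate median nuclei count of sample wells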); conditions: exon1htt(103Q)mCFP cell line, aggregate imaging, at 2 µM; inhibition of aggregation: stronger effect = higher value; nuclei count: measured here: cell count, toxicity
[3] = inhibitors of E-selectin induction by TNFa, primary screen, imaging, HUVEC, immunofluorescence, MLSMR starter and 10KST1 sets (AID 487); conditions: HUVEC TNFalpha-induced E-selectin immunofluorescence imaging, at 2 µM; inhibition: stronger effect = higher value; nuclei count: measured here: cell number, toxicity;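 for inhibition: signal is fraction of cell area covered by stained E-selectin grains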;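 for nuclei count: 100% = median nuclei count of all wells on the same plate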
[4] = target: Voltage-gated potassium channel subunit beta-2 (Rattus norvegicus) (UniProt P62483); assay: KvBeta enzyme negative modulators, primary screen, biochemical, NADPH fluorescence (AID 622;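 active = fluorescence slope higher than the sample average by over 3 SD, cut at about -0.22 in these data, passing the limit was not always enough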;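 note: slope of raw intensity against log time taken from 70 to 1610 s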); conditions: recombinant KvBeta, 4-cyanobenzaldehyde reduction, at 10 µM, stronger effect = higher value
[5] = target: Voltage-gated potassium channel subunit beta-2 (Rattus norvegicus) (UniProt P62483); assay: KvBeta positive modulators, primary screen, biochemical, NADPH fluorescence (AID 623;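 active = NADPH fluorescence slope more negative than the mean of all samples by about 3 SD, 99.7% confidence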;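 note: fluorescence intensity change per second fitted from 20 to 320 s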); conditions: Recombinant KvBeta, NADPH fluorescence decrease slope, 10 min; at 10 µM; stronger effect = lower value
[6] = target: Alpha-2C adrenergic receptor (Homo sapiens) (UniProt P18825); assay: modulators of alpha2C/GIRK thallium flux, primary screen, cell-based, HEK293 alpha2C/GIRK1/2 (AID 624;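 active = fluorescence slope after compound addition differing from the mean of all screened samples at 99.7% confidence, in either direction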;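 note: slope of fluorescence ratio to pre-addition baseline per second over 15 to 24 s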); conditions: thallium flux BTC fluorescence, at 10 µM, actives lie on both sides
[7] = inhibitors of Sendai virus-induced IRF3 signaling, primary screen, TLR/RLR signaling modifier project, cell-based, Sendai virus stimulus, luciferase, 10K MLSCN set (AID 602276;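 active = inhibition at or above 50% at 10 µM; inactive = inhibition below 50%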;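 note: firefly luciferase from ISG56 promoter only with Renilla not read in this screen; 0% = Sendai virus plus DMSO and 100% = medium plus DMSO without virus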); conditions: HEK293 RL24 IRF3 luciferase reporter, at 10 µM, stronger effect = higher value
[8] = inhibitors of poly I:C-induced TLR3 signaling, primary screen, cell-based, poly I:C stimulus, luciferase, 10K MLSCN set (AID 602277;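 active = inhibition of the reporter signal at or above 50%; inactive = inhibition below 50%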); conditions: HEK293-TLR3 RL24 IRF3 luciferase reporter, at 10 µM, stronger effect = higher value

Alpha-2C adrenergic receptor (Homo sapiens), sequence (P18825 whole entry, looked up): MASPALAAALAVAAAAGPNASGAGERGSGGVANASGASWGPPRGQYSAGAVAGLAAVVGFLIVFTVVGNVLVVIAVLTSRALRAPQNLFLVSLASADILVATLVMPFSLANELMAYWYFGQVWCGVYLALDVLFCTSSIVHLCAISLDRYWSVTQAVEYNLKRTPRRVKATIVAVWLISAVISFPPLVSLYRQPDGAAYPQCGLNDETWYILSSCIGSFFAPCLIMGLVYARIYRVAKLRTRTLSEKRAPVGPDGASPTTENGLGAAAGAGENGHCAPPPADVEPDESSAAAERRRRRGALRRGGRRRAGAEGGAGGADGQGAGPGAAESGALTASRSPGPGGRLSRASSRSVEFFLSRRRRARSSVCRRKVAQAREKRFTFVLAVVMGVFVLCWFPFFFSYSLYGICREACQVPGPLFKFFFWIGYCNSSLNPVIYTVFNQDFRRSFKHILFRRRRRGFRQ
Voltage-gated potassium channel subunit beta-2 (Rattus norvegicus), sequence (P62483 whole entry, looked up): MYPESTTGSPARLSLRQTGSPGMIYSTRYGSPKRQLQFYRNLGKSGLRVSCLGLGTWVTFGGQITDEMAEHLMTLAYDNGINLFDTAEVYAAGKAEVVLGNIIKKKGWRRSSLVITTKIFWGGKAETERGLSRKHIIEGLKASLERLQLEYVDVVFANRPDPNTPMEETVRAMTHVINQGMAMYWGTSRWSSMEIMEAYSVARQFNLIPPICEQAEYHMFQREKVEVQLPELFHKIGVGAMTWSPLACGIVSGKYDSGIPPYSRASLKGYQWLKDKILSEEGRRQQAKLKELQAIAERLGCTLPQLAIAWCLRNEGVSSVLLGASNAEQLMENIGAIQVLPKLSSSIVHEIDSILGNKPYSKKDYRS

SMILES | cell count [1] | inhibition [1] | inhibition of aggregation [2] | nuclei count [2] | inhibition [3] | nuclei count [3] | fluorescence slope [4] | NADPH fluorescence slope [5] | slope [6] | inhibition [7] | inhibition [8]
COc1ccc(C)cc1NS(=O)(=O)c1ccc(NS(=O)(=O)c2ccc(NC(C)=O)cc2)cc1 | 345 | -7.8% (inactive) | -15.2% (inactive) | 99.4% | -16.4% (inactive) | 119% | -0.514 (inactive) | -6e-05 (inactive) | 0.00545 (inactive) | 19.9% (inactive) | 24.8% (inactive)
COCCSc1nnc(NC(=O)Cc2ccccc2OC)s1 | 660 | -15.1% (inactive) | 5.4% (inactive) | 94.2% | -30.7% (inactive) | 103% | -0.411 (inactive) | -5.1e-05 (inactive) | 0.00483 (inactive) | 16.6% (inactive) | 25.8% (inactive)
CS(=O)(=O)N1CCc2cc(S(=O)(=O)Nc3ccc4oc5c(c4c3)CCCC5)ccc21 | 484 | 7.3% (inactive) | -8.4% (inactive) | 104% | -40% (inactive) | 121% | -0.531 (inactive) | 1.3e-05 (inactive) | 0.00786 (inactive) | 11.9% (inactive) | 3.23% (inactive)
Cc1cc(C)cc(-n2nnc(C(=O)NCc3ccco3)c2N)c1 | 500 | 0.2% (inactive) | -20.1% (inactive) | 119% | -36.2% (inactive) | 107% | -0.557 (inactive) | -1.1e-05 (inactive) | 0.00643 (inactive) | -5.79% (inactive) | 100% (active)
CCOC(=O)C1CCCn2c1nc1sc3c(c1c2=O)CCCC3 (stereo not drawn) | 457 | 3.7% (inactive) | -6% (inactive) | 110% | -114% (inactive) | 115% | -0.435 (inactive) | 9.6e-06 (inactive) | 0.00445 (inactive) | -24.3% (inactive) | -20.3% (inactive)
CC1CN(C(=O)c2cc3cc(Cl)cc(Cl)c3oc2=O)CC(C)O1 (stereo not drawn) | 365 | 5.6% (inactive) | 1% (inactive) | 104% | -24.5% (inactive) | 100% | -0.474 (inactive) | -4.7e-06 (inactive) | 0.00693 (inactive) | 11.6% (inactive) | 23.5% (inactive)
O=C(Nc1nc(-c2ccncc2)cs1)C1COc2ccccc2O1 (stereo not drawn) | 646 | -4.9% (inactive) | -3.1% (inactive) | 118% | -28.4% (inactive) | 119% | -0.608 (inactive) | -3.7e-05 (inactive) | 0.00702 (inactive) | -5.76% (inactive) | -29.4% (inactive)
O=C(CN1CCC(O)(c2ccc3c(c2)OCO3)CC1)OC1CCCCC1 | 459 | -3.6% (inactive) | 28.4% (inactive) | 67.8% | -55.1% (inactive) | 99.5% | -0.313 (inactive) | -4.7e-05 (inactive) | 0.00487 (inactive) | 8.26% (inactive) | 15.6% (inactive)
O=C(Nc1ccon1)c1csc2c1CCCC2 | 332 | 1.2% (inactive) | -60% (inactive) | 104% | -52.8% (inactive) | 107% | -0.396 (inactive) | -5.9e-05 (inactive) | 0.00515 (inactive) | -0.246% (inactive) | 11.9% (inactive)
CCOc1ccccc1CNC(=O)CCN1C(=O)COc2ccccc21 | 630 | -1.8% (inactive) | -12.2% (inactive) | 47.7% | -71.5% (inactive) | 94.5% | -0.379 (inactive) | -2.3e-05 (inactive) | 0.00611 (inactive) | 12.2% (inactive) | 2.75% (inactive)
COc1ccc(C(=O)N2CCN(C3CCC(c4ccccc4)CC3)CC2)cc1OC (stereo not drawn) | 420 | -1.3% (inactive) | 20.2% (inactive) | 88.1% | 43.2% (inactive) | 83.9% | -0.436 (inactive) | -5.4e-05 (inactive) | 0.00292 (inactive) | 7.44% (inactive) | 17.6% (inactive)
N#CC(C(=O)c1ccco1)c1ccccn1 (stereo not drawn) | 699 | 2.8% (inactive) | -5.3% (inactive) | 108% | 43.2% (inactive) | 94.7% | -0.367 (inactive) | -2e-05 (inactive) | 0.00116 (inactive) | -8.81% (inactive) | -54% (inactive)
Cc1ccc2c(c1)N(CC(=O)N1CCCCC1c1cccnc1)C(=O)CO2 (stereo not drawn) | 442 | 2.2% (inactive) | 4.1% (inactive) | 104% | -48.3% (inactive) | 104% | -0.345 (inactive) | -6.9e-05 (inactive) | 0.0057 (inactive) | -2.12% (inactive) | 17.4% (inactive)
O=C(NCC(=O)N1CCC(N2CCCCC2)CC1)C1CCCCC1 | 505 | -12% (inactive) | 19.9% (inactive) | 91.8% | 10.2% (inactive) | 91% | -0.481 (inactive) | -0.000128 (inactive) | 0.00598 (inactive) | -3.39% (inactive) | 1.58% (inactive)
CC(C)C[C@H](NC(=O)Nc1cccc(C(F)(F)F)c1)C(=O)O | 393 | -9.8% (inactive) | 9.1% (inactive) | 70.6% | -25.5% (inactive) | 97.8% | -0.493 (inactive) | 4.1e-05 (inactive) | 0.00499 (inactive) | -1.3% (inactive) | 6.75% (inactive)
CCN(CC)c1ccc(/C=N/n2nnnc2N)c(O)c1 | 428 | -1.1% (inactive) | -13.8% (inactive) | 101% | -29.5% (inactive) | 130% | -0.413 (inactive) | 6.9e-05 (inactive) | 0.00627 (inactive) | 4.84% (inactive) | 1.57% (inactive)
CCN(CC)c1ccc2cc(NC(=O)CCC(=O)O)c(=O)oc2c1 | 463 | -21.1% (inactive) | -6.8% (inactive) | 95% | -33% (inactive) | 101% | -0.0111 (active) | -5.3e-06 (inactive) | 0.00247 (inactive) | 50.8% (active) | 92.5% (active)
COc1ccc(C2C(C#N)=C(N)Oc3cc4c(cc32)OCO4)cc1 (stereo not drawn) | 496 | 3.5% (inactive) | 4.7% (inactive) | 105% | -103% (inactive) | 110% | -0.401 (inactive) | -5.6e-05 (inactive) | 0.00586 (inactive) | -6.84% (inactive) | 59.4% (active)
COc1ccc(C(=O)NCCn2ccc3ccccc32)c(OC)c1 | 280 | -2.5% (inactive) | 0.8% (inactive) | 80.1% | -40.8% (inactive) | 95.6% | -0.608 (inactive) | 6.8e-06 (inactive) | 0.00591 (inactive) | 1.44% (inactive) | -24.1% (inactive)
FC(F)(F)c1nnc2sc(-c3cccs3)nn12 | 382 | -4% (inactive) | -16.2% (inactive) | 84.9% | -28.5% (inactive) | 96.5% | -0.567 (inactive) | -4.5e-05 (inactive) | 0.00576 (inactive) | 10.9% (inactive) | 11.3% (inactive)
CCOCCCn1c(=S)[nH]c2cc3c(cc2c1=O)OCO3 | 453 | 3% (inactive) | -8.1% (inactive) | 92% | -12.7% (inactive) | 103% | -0.489 (inactive) | -5.9e-05 (inactive) | 0.00895 (inactive) | -16.3% (inactive) | -2.74% (inactive)
O=C(NCc1cccnc1)c1ccc2c(c1)OCO2 | 415 | 10.5% (inactive) | -7.2% (inactive) | 103% | 4.1% (inactive) | 110% | -0.53 (inactive) | 3.1e-05 (inactive) | 0.00534 (inactive) | -28.8% (inactive) | -20% (inactive)
Cn1c(=O)[nH]c(=O)c2c1ncn2CCN1CCOCC1 | 696 | -12.1% (inactive) | -10.8% (inactive) | 107% | -6.5% (inactive) | 102% | -0.512 (inactive) | 1.1e-05 (inactive) | 0.00632 (inactive) | 8.85% (inactive) | 16.4% (inactive)
CC(C)(C)C(=O)/C=C(\N)c1ccccn1 | 404 | -5% (inactive) | 15.3% (inactive) | 89.1% | -33.9% (inactive) | 108% | -0.466 (inactive) | -5.5e-05 (inactive) | 0.00639 (inactive) | -0.411% (inactive) | 2.89% (inactive)
Cn1ccnc1SCC(=O)Nc1ccc2ccccc2c1 | 228 | 9.6% (inactive) | 13.5% (inactive) | 120% | -14.1% (inactive) | 105% | -0.519 (inactive) | -4.1e-05 (inactive) | 0.00777 (inactive) | 2.61% (inactive) | -32.6% (inactive)
CC(=O)Nc1ccc(S(=O)(=O)NCc2csc(-c3cccnc3)n2)cc1 | 356 | -10.2% (inactive) | -11.8% (inactive) | 108% | -19.2% (inactive) | 101% | -0.511 (inactive) | -3.4e-05 (inactive) | 0.00545 (inactive) | 9.95% (inactive) | 22.2% (inactive)
Cc1cc(NC(=O)COC(=O)C2COc3ccccc3O2)no1 (stereo not drawn) | 734 | -5.3% (inactive) | -24.5% (inactive) | 106% | -15.9% (inactive) | 103% | -0.407 (inactive) | -7.6e-05 (inactive) | 0.00343 (inactive) | 7.14% (inactive) | 12.6% (inactive)
Cc1nn(C)cc1NC(=O)CCSc1nc(-c2ccco2)cc(C(F)(F)F)n1 | 452 | -13.9% (inactive) | -12.3% (inactive) | 107% | 35.1% (inactive) | 106% | -0.615 (inactive) | -1.6e-06 (inactive) | 0.00399 (inactive) | -8.54% (inactive) | -43.3% (inactive)
